Bioassay records (PubChem)
This is a sample that favours compounds with a hit; in the whole collection about 18% have one here.
IL-1B inflam inh: inflammasome signaling inhibition, IL-1 beta readout | activity change, % at 57.5 µM | THP-1 LPS/ATP IL-1B secretion, AlphaLISA, 16 h; stronger effect = lower value | 360,000 tested, 4.7% active; in the data active = activity change below about -50%; inconclusive = mostly about -30% to -49%
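THP-1 cells pretreated 1 hr with compounds (up to 57.5 uM final), then stimulated with LPS (250 ng/mL final) plus ATP (1.25 mM final); secreted IL-1B measured by AlphaLISA after 16 hr, decreased signal indicating inhibition.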
LDHA block: blocks human lactate dehydrogenase A. P00338. purified LDHA, NADH/diaphorase-resazurin fluorescence; stronger effect = lower value. activity change, % (values are at about 110 or 230 µM). 480,000 tested, 0.15% active. AID 1347041; in the data active = activity change below about -30%; inconclusive = mostly about -25% to -30%;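 note: plate controls were DMSO wells for no effect and wells without enzyme for full effect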
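Remaining NADH was detected by diaphorase (0.133 mg/mL) converting 37 µM resazurin to fluorescent resorufin, read at 0 and 20 minutes. The preceding 5-minute room-temperature reaction used 2 nM LDHA, 0.2 mM sodium pyruvate and 0.06 mM NADH at pH 7.4.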
RORg inh: inhibitors of mouse ROR gamma transcriptional activity; P51450; Potency, µM (titrated, usually from 53.6 µM), inactives show at the top dose activity change, negative = inhibition, usual class: inhibitors; Drosophila S2 Gal4-RORgamma UAS-luciferase reporter, 20 h; 310,000 tested, 5.4% active; note: potency is the fitted concentration of half-maximal effect; nearly all actives have a fitted effect of over 60% in size
Target sequence (P51450 whole entry, looked up, the tested form may be a part): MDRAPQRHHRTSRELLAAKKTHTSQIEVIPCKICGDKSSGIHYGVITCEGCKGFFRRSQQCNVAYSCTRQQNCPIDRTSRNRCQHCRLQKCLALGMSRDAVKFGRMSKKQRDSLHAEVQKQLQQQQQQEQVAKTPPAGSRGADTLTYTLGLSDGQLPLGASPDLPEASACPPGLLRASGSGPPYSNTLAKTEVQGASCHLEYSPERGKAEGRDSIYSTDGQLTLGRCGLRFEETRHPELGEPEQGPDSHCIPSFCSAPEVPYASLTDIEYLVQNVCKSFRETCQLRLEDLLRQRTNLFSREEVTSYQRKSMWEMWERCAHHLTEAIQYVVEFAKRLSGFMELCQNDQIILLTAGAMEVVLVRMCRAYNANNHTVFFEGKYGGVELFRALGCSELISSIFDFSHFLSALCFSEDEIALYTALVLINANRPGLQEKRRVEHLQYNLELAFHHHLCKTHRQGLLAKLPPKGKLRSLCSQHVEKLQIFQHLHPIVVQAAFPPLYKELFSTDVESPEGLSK
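Stably transfected Drosophila Schneider cells are the test system, with ROR gamma fused to Gal4 and luciferase under UAS control; luminescence is read after 20 hr of 700 uM copper sulfate induction at ambient temperature.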
TDP1 cell noCPT: qHTS for Inhibitors of human tyrosyl-DNA phosphodiesterase 1 (TDP1): qHTS in cells in absence of CPT; AID 686978, 2013; Potency, µM (top dose mostly 46.2 µM), for the others: top-dose activity change, negative = growth inhibition, most hits filed as inhibitors; 420,000 tested, 15% active; DT40 Tdp1-/- hTDP1 cells, no CPT, ATP luminescence, 48 h; note: potency is the fitted concentration of half-maximal effect; nearly all actives have a fitted effect of over 55% in size
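A cellular qHTS used chicken DT40 cells lacking endogenous Tdp1 but carrying stably transfected human TDP1. Compounds were applied without camptothecin, and cell growth kinetics were judged by ATP-dependent luminescence after ≥48 hr.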
DT40 TDP1 CPT: DT40-hTDP1 cell growth loss with CPT | chicken DT40 Tdp1-/-;hTDP1 cells + 20 nM CPT, ATP luminescence, 48 h | Potency, µM (series often up to 46.2 µM), without a hit: at the top dose activity change, negative = growth inhibition, most hits filed as inhibitors | 420,000 tested, 12% active; note: potency is the fitted concentration of half-maximal effect; nearly all actives have a fitted effect of over 55% in size
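Chicken DT40 Tdp1-/- cells stably complemented with human TDP1 were seeded at 400 cells/well in medium containing 20 nM camptothecin, exposed to pin-transferred compounds, and grown at 37 °C for at least 48 hr. Viability was read as ATP luminescence.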
Gal4-VP16 FLuc: Gal4-VP16 reporter inhibition counter-screen. Drosophila S2 Gal4-VP16 UAS-luciferase, luminescence, 20 h. Potency, µM (top dose mostly 53.6 µM), for the others: at the highest dose activity, negative = inhibition, usual class: inhibitors. 310,000 tested, 3.5% active;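 note: Gal4-VP16 expression switched on by copper sulfate through the metallothionein promoter; potency is the fitted concentration of half-maximal effect; nearly all actives have a fitted effect of over 50% in size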
* = called active by the depositor; u = inconclusive; x = no result shown; ! = not confirmed by another sample; [ ] = dose if it differs, or a comment. Unless noted, calls come from the whole dose curve; as a rule, active = well fitted curve in the direction sought with a large enough effect; inconclusive = small, poorly fitted or top-dose-only effect, or another doubt; inactive = no such curve, though single readings can be large; an effect the other way counts as inactive or inconclusive. Unless noted, % is set by controls: 0 for no effect and ±100 for the full control effect.

SMILES	IL-1B inflam inh	LDHA block	RORg inh	TDP1 cell noCPT	DT40 TDP1 CPT	Gal4-VP16 FLuc
Cn1cc(C(=O)NC2CCN(Cc3nnc(C(C)(C)C)o3)CC2)cn1	x	9	x	x	x	x
O=C(O)CCSc1ncnc2sc(-c3ccccc3)cc12	8	-3	1.8µM*	2%	-19%	5µM*
COc1ccc(NC(=O)/C(C#N)=C/c2cc(C)n(-c3ccc(F)cc3)c2C)cc1	x	-6	x	-21%	-19%	x
COc1ccc(SCC(c2ccccc2)N2CCN(CC(C)C)CCC2=O)cc1 (stereo unspecified)	x	x	-13%	x	x	-4%
O=C(Nc1ccc(-c2nc3ccccc3o2)cc1)c1cccc(F)c1	x	1	x	x	x	x
CCOc1ccc(-c2cc(CCCC(=O)NCc3ccc(C)cc3)no2)cc1	3	-6	1.3µM*	-24%	-22%	u
Cc1cccc2cc(CN(Cc3ccco3)C(=O)c3ccco3)c(=O)[nH]c12	14	-2	27%	-19%	-3%	10%
CCNC(=S)N1CCC(C(=O)c2ccc(Cl)cc2)CC1	0	1	-14%	u	u	-2%
CN(Cc1cccc(F)c1)C(=O)c1cc(-c2ccccc2)n[nH]1	x	-3	x	x	x	x
Cc1cc(C(=O)COc2cccnc2[N+](=O)[O-])c(C)n1-c1ccccc1	10	1	u	21µM*	u	u
O=C(Cn1cnc2ccccc2c1=O)OCC(=O)c1ccc2c(c1)OCO2	x	0	x	x	x	x
COCCCN1C(=O)C(=O)/C(=C(/O)c2ccc(S(=O)(=O)N3CCOCC3)cc2)C1c1ccc(C)cc1 (stereo unspecified)	-2	3	-10%	-3%	1%	5%
C=CCn1c(CSc2nnc(-c3ccccc3)n2C)n[nH]c1=S	5	-1	20%	0%	16%	4%
COc1cc(C(=O)N2CCC(C(=O)Nc3ccccc3)CC2)ccc1OCc1c(C)noc1C	x	4	x	x	x	x
Cc1ccc(NC(=O)c2cnc(N3CCCCC3)c3ccccc23)c(C)c1	x	2	x	-23%	u	x
CCOC(=O)c1ccc(NC(=O)CC2C(=O)N(c3ccc(F)cc3)C(=O)N2Cc2cccnc2)cc1 (stereo unspecified)	x	-7	x	15µM*	18µM*	x
O=S(=O)(NCCNC/C=C/c1ccc(Br)cc1)c1cccc2cnccc12	x	x	x	24µM*	19µM*	x
O=C1CCN(S(=O)(=O)c2ccccc2)CCN1CCOCc1ccc(C(F)(F)F)cc1	35	-5	0%	13µM*	u	-26%
CCCOc1ccc(-c2nc(C#N)c(N3CCN(C(=O)c4cccs4)CC3)o2)cc1	x	1	x	x	x	x
Cc1ccc(-n2ncc(C(=O)NC3CCN(Cc4ccccc4)CC3)c2C2CCN(C(=O)OC(C)(C)C)CC2)cc1C	x	5	x	15µM*	21µM*	x
Cc1ccc(C(=O)NC(c2cccs2)C(C)C)cc1C (stereo unspecified)	x	0	x	x	x	x
O=C(OCC(=O)N1c2ccccc2Sc2ccccc21)c1cccnc1	24	-1	13%	u	-4%	-12%
c1ccc(-c2cn3c(n2)-c2ccccc2C3)cc1	-7	-1	10µM*	15µM*	u	u
O=C1CC(C(=O)Nc2ccccc2C(F)(F)F)n2nc(SCc3ccccc3)nc2N1 (stereo unspecified)	x	11	x	x	x	x
O=C(Nc1ccc(Br)cn1)c1cccc2c1-c1ccccc1C2=O	43	1	-4%	3.3µM*	4.1µM*	13%
SMILES	IL-1B inflam inh	LDHA block	RORg inh	TDP1 cell noCPT	DT40 TDP1 CPT	Gal4-VP16 FLuc
O=C(O)c1[nH]c2ccc([N+](=O)[O-])cc2c1-c1ccccc1	17	-10	8%	5%	-8%	1%
CC(=O)c1ccc(N2CCN(C(=O)COc3ccccc3F)CC2)c(F)c1	17	-1	u	23µM*	u	1%
O=C1N=c2ccccc2=C1c1c(O)[nH]c2c(C(F)(F)F)cccc12	-1	1	-21%[1.91 µM]	26µM*	21µM*	u
COc1cc2ccccc2cc1C(=O)Nc1ccccc1N1CCN(C(C)=O)CC1	x	8	x	x	x	x
CCCOc1ccc(/C=C(/C#N)c2nc3ccccc3[nH]2)cc1	x	0	x	x	x	x
C=CCOC(=O)C1=C[C@@H](c2ccccc2)[C@H](CCCO)[C@@H](OCC)O1	16	-1	5%	u	15µM*	2%
NCCCC(=O)N1c2ccccc2Sc2ccc(Cl)cc21	u	-6	1%	23µM*	u	-3%
COc1ccc(S(=O)(=O)N2CCN(c3ccc4nnc(-c5ccccc5)n4n3)CC2)cc1	0	-2	-6%	u	12µM*	2%
CCN(CC)CCCn1c2c(c(SCC(=O)Nc3cc(C)cc(C)c3)nc1=O)CCC2	-57*	1	x	u	-22%	x
COC(=O)C1=C(C)NC(C)=C(C(=O)OC)C1c1ccc(-c2cccc(Cl)c2Cl)o1	u	-13	25%	u	u	-4%
O=C(COCc1cc(-c2ccc3c(c2)OCO3)on1)N1CCN(c2cccc(C(F)(F)F)c2)CC1	-10	-4	15%	23µM*!	13µM*	-7%
CCC1CCCCN1C(=O)COc1ccc(N(C)S(=O)(=O)c2ccc(C)cc2)cc1 (stereo unspecified)	4	-4	25%	15µM*	21µM*	7%
CCN=C(N/N=C/c1ccc([N+](=O)[O-])cc1)SC	2	-110*	41%	-24%	u	11%
CC(C)=CC1C(C(=O)Nc2ccc(C)cc2C)C1(C)C (stereo unspecified)	x	-5	x	x	x	x
